Measured values: PubChem BioAssay AID624418 (National Center for Advancing Translational Sciences (NCATS), 2012)
Out of some 410,000 compounds screened, about 530 (0.13%) were called active. About 5% were inconclusive and are not listed. The call rests on the fitted dose curve; in most records, active means well fitted inhibition curve with a large enough effect; inconclusive means small, poorly fitted or top-dose-only effect, or another doubt; inactive means no such curve, though single readings can be large or run the other way. The list comes from a sample in which actives are over-represented; it also holds similar structures and randomly drawn compounds.

assay: qHTS of GLP-1 Receptor Inverse Agonists: Cytotox Screen; details: HEK293 cAMP-luciferase reporter cells, luminescence, 24 h; series mostly up to 38.3 µM; activity change, negative = inhibition: at the top concentration;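 further: loss of luciferase light is scored as toxicity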
In short: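 Compound-treated cells are incubated 24 hr at 37 deg C under 5% CO2 after a 12 hour attachment period, then luciferase detection reagent is added and luminescence is measured following 12 min at room temperature; lowered signal indicates toxicity.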
On the % scale 0 is the no-effect control and ±100 the full control effect; potency means the concentration at half of the fitted maximal effect.

SMILES | activity change, negative = inhibition | Potency
CCC1CCCCN1Cc1c(O)ccc2c(=O)c(Oc3ccccc3Cl)c(C(F)(F)F)oc12 (configuration not stated) | -12.2% (inactive) | 
COc1ccc(-c2cc(-c3nc(-c4cc(OC)c(OC)c(OC)c4)no3)[nH]n2)c(OC)c1 | -21.5% (inactive) | 
CCc1ccc(NC(=O)c2cc(S(=O)(=O)NC3CCCCCC3)ccc2F)cc1 | -6.43% (inactive) | 
CCc1ccc(NC(=O)Cn2c(=O)n(CCC(=O)NCc3ccc4c(c3)OCO4)c(=O)c3ccccc32)cc1 | 1.24% (inactive) | 
CNc1ccc(-c2nc(-c3ccco3)no2)cc1[N+](=O)[O-] | 2.51% (inactive) | 
CCN(CCCNC(=O)c1cc(Nc2ccc(OC)cc2)nc2ccccc12)c1cccc(C)c1 | 145% (inactive) | 
CCC(Sc1nc2n[nH]c(C)c2c(=N)n1-c1ccccc1Cl)C(=O)N(CC)CC (configuration not stated) | -2.5% (inactive) | 
CCOc1ccc(NC(=O)Cn2c(=O)n(CCCC(=O)NCc3ccc4c(c3)OCO4)c(=O)c3ccccc32)cc1 | -8.13% (inactive) | 
Cc1ccccc1-c1nc2cc(NC(=O)c3cccc(OCCC(C)C)c3)ccc2o1 | -0.847% (inactive) | 
Cc1ccc(-n2c(SCC(=O)Nc3cccc(F)c3)nc3c(oc4ccccc43)c2=O)cc1C | -5.23% (inactive) | 
Cc1ccc(NC(=O)C2CCN(S(=O)(=O)c3cc(-c4noc(C)n4)ccc3C)CC2)c(C)c1 | 1.29% (inactive) | 
CCCCN(CC)C(=O)c1c[nH]c2ccc(S(=O)(=O)Nc3cccc(OC)c3)cc2c1=O | 6.62% (inactive) | 
CC1CCCCN1CC(=O)N1CCCc2c1c(=O)oc1ccc(OCc3ccccc3)cc21 (configuration not stated) | 25.7% (inactive) | 
COc1cc(/C=C/C(=O)N2CCc3ccccc3C2)cc(OC)c1OC | 3.72% (inactive) | 
COCCNC(=O)CSc1c(C)cnc2c1c(=O)n(C)c(=O)n2C | 5.33% (inactive) | 
O=C(c1ccc(Cl)cc1)n1nc(-c2cccnc2)nc1NCc1ccc(F)cc1 | 0.033% (inactive) | 
Cc1cccc(C(=O)Nc2ccc(S(=O)(=O)N3CCCCC3c3cccnc3)cc2)c1 (configuration not stated) | -3.52% (inactive) | 
CCCCn1cc(S(=O)(=O)c2ccc(OCC)cc2)c(=O)c2cc(OC)c(OC)cc21 | -4.49% (inactive) | 
COc1ccc(-n2c(SC)nc3sc4c(c3c2=O)CCN(C(C)=O)C4)cc1 | 1.79% (inactive) | 
COC(=O)CN1C(=O)CSc2ccc(S(=O)(=O)Nc3cc(C)ccc3C)cc21 | 0.545% (inactive) | 
COc1ccc(NC(=O)c2ccc3oc(=O)c(S(=O)(=O)c4ccc(F)cc4)cc3c2)c(OC)c1 | 1.46% (inactive) | 
Cc1nc(SCCOc2ccc(Cl)cc2)[nH]c(=O)c1Cc1ccccc1 | -0.041% (inactive) | 
O=C(NCc1ccccc1Cl)c1cccn1-c1nnc(N2CCCCC2)s1 | -1.65% (inactive) | 
CCOc1ccc(CCNC(=O)CN(c2ccc(C)cc2)S(=O)(=O)N(C)C)cc1OCC | 0.596% (inactive) | 
CN(C)C(=S)N=c1ssc(=S)n1Cc1ccco1 |  | 0.316 µM (active)
CC(C)Oc1c(Br)cc(Br)cc1/C=N/NC(N)=S |  | 2.51 µM (active)
CC1CC2=C(CC1/C=N/NC(N)=S)C(C)(C)CCC2 (configuration not stated) |  | 2.24 µM (active)
